Experimental findings from paper PMC5700166 are described below.

The assay addresses T1, GST-Nv-NF-kB (Ser allele) (Nematostella vectensis, UniProt A7UNT2 2-411).
T1 sequence: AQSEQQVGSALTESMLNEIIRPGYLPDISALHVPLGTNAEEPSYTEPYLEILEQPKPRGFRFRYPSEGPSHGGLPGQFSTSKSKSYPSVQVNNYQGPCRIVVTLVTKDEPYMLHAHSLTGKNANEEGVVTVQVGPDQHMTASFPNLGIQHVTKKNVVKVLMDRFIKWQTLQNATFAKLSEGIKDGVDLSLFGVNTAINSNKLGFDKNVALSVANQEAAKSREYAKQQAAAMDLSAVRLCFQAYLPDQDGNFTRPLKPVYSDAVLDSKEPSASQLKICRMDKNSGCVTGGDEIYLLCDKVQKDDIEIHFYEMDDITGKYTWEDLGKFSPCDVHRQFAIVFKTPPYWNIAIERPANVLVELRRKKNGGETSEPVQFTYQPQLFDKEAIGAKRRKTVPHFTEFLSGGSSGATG
The experiment in a line: protein-binding microarray (PBM); PBM: ~300 nM protein, 6 mM HEPES pH 7.8, 80 mM KCl, 0.5 mM EDTA, 0.5 mM EGTA, 6% glycerol, 35 ng/ul poly-dIdC, 1% milk, 1 h, room temperature; Ap Aiptasia and Nv Nematostella (sea anemones) / Co Capsaspora / Aq Amphimedon (sponge) / Dm Drosophila / Hu human; RHD is the Rel homology domain; high values mean tight binding. The following applies: dsDNA, one strand shown.
Take “CCGATTAACATCAAGGGGGGTGGTGATGTTAATCGGGTCTTGATTCGCTTGACGCTGCTG”: the binding signal is 4.43 z-score. The result for “CCGATTAACATCAGGGGATAAAATGATGTTAATCGGGTCTTGATTCGCTTGACGCTGCTG” reads 6.05 z-score.

“CCGATTAACATCAAAAAAAGTACTGATGTTAATCGGGTCTTGATTCGCTTGACGCTGCTG”: the binding signal was 1.16 z-score. The result for “CCGATTAACATCACCTCTTTCCCTGATGTTAATCGGGTCTTGATTCGCTTGACGCTGCTG” reads 3.91 z-score; that for “CCGATTAACATCAATATAGTCCCTGATGTTAATCGGGTCTTGATTCGCTTGACGCTGCTG”, 4.68 z-score; that for “CCGATTAACATCAACCCCCGGCTTGATGTTAATCGGGTCTTGATTCGCTTGACGCTGCTG”, 2.23 z-score.

Take “CCGATTAACATCAGGGGATTAGATGATGTTAATCGGGTCTTGATTCGCTTGACGCTGCTG”: the binding signal came out at 6.46 z-score. The result for “CCGATTAACATCAAGGGGGTGACTGATGTTAATCGGGTCTTGATTCGCTTGACGCTGCTG” reads 3.83 z-score; that for “CCGATTAACATCACGGGGAGTCCTGATGTTAATCGGGTCTTGATTCGCTTGACGCTGCTG”, 4.29 z-score. For the sequence “CCGATTAACATCAACTGGGAAAATGATGTTAATCGGGTCTTGATTCGCTTGACGCTGCTG”, the binding signal was found to be 4.25 z-score. The result for “CCGATTAACATCAGGGGGAGAGATGATGTTAATCGGGTCTTGATTCGCTTGACGCTGCTG” reads 4.36 z-score. The result for “CCGATTAACATCAGACTGGGAAATGATGTTAATCGGGTCTTGATTCGCTTGACGCTGCTG” reads 1.66 z-score; that for “CCGATTAACATCAGGGATCCCCATGATGTTAATCGGGTCTTGATTCGCTTGACGCTGCTG”, 5.06 z-score; that for “CCGATTAACATCACATCTTTCCCTGATGTTAATCGGGTCTTGATTCGCTTGACGCTGCTG”, 4.65 z-score.
